A selection: hits, their analogues and other compounds. The true share with any hit is near 32%.
PostGolgi ctrl: yeast control strain growth, post-Golgi counter-screen | efflux-deficient yeast background strain, growth absorbance A615, 16 h | inhibition, % at 10 µM | 98,000 tested, 5% active
CYP2C9 inhib: inhibitors of human CYP2C9; inhibition, % at 5 µM; AID 777; 96,000 tested, 20% active; CYP2C9 Supersomes, luciferin-H conversion, luminescence; P11712;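 active = blocking of liver enzyme CYP2C9 beyond about 50% at 5 µM, limit read from the data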
CYP2C19 act: increases human CYP2C19 enzyme activity | recombinant CYP2C19, luciferin-H EGE luminescence; stronger effect = higher value; 0 = fully inhibited enzyme, 1 = untreated enzyme | activation factor at 5 µM | P33261 | 96,000 tested, under 10 active | AID 1025;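 active = activation factor of at least 2 at 5 µM in the primary screen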;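 note: 0 = wells with 2.5 mM tranylcypromine and 1 = vehicle-only wells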
Target sequence (P33261 whole entry, looked up): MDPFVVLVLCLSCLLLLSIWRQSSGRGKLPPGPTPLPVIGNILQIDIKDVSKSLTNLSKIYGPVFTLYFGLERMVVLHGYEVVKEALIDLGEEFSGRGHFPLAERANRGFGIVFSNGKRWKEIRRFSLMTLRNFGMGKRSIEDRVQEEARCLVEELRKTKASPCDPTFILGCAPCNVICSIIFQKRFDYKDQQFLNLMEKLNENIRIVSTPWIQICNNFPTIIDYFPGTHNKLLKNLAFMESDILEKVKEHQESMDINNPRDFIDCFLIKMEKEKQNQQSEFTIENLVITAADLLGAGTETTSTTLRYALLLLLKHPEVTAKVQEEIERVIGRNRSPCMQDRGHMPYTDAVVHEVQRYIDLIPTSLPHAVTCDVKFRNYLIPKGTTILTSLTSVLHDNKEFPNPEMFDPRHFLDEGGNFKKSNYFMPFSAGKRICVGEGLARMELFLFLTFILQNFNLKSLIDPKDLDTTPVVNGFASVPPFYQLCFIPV
CYP2C9 act: increases human cytochrome P450 2C9 activity; recombinant CYP2C9, luciferin-H conversion, luminescence; stronger effect = higher value; factor 1 = untreated enzyme, 0 = blocked; P11712; activation factor at 5 µM; 96,000 tested, 1.4% active; AID 1024;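 active = activation factor of 2 or more for CYP2C9 at a 5 µM dose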;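 note: 0 = sulfaphenazole-blocked wells and 1 = vehicle-only wells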
PostGolgi yeast: growth inhibition of a yeast mutant, post-Golgi transport screen; post-Golgi transport phenotypic cell assay; inhibition, % at 10 µM; 98,000 tested, 0.9% active;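 note: yeast cells grown in 1536-well plates; yeast grown about 18 h at 30C before absorbance read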
CYP2C19 inhib: human CYP2C19 inhibition; P33261; CYP2C19 Supersomes, luciferin-H EGE luminescence, 30 min; inhibition, % at 5 µM; 96,000 tested, 21% active; AID 778;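 active = CYP2C19 inhibition above a set limit at 5 µM in the primary screen, cut at about 50% in these data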;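 note: plate controls were negative control wells for no effect and 2.5 mM tranylcypromine positive control for full effect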
Numbers without * were called inactive; · = no result shown. Cut-off read from the data, not from the text of the source, unless noted: active = inhibition above about 30%; inactive = the rest.

SMILES	PostGolgi ctrl	CYP2C9 inhib	CYP2C19 act	CYP2C9 act	PostGolgi yeast	CYP2C19 inhib
COCC(=O)N(C)C1(c2nnnn2CCOC(=O)Nc2ccc(Cl)cc2)CCCC1	-3	9	0.7	0.9	-3	34
CC1Cc2ccccc2N1C(=O)CCNS(=O)(=O)c1cccc2nsnc12 (stereo not given)	-3	-65	0.1	1.7	-1	88*
Cc1ccc(C)c(N(CC(=O)NCc2ccc3c(c2)OCO3)C(=O)CCC(=O)Nc2ccccn2)c1	30*	50*	0.4	0.5	-1	63*
O=C1c2cnc3nc(SCc4cccc(Cl)c4)nn3c2CC2c3ccccc3CCN12 (stereo not given)	42*	46	1.1	0.5	16	-8
CC1(C)Cc2cccc(OCC(=O)NC3CC3)c2O1	4	18	0.6	0.8	14	45
CS(=O)(=O)N1CCN(C(=O)c2ccc(F)cc2)CC1	7	-24	1.1	1.2	5	-8
Cc1nnc(SCC(=O)NCc2ccc(Cl)cc2)[nH]c1=O	1	17	1.1	0.8	-8	-8
CCOc1ccccc1N(C(=O)c1snc(C(N)=O)c1N)C(C(=O)NC1CCCC1)c1ccco1 (stereo not given)	6	12	0.8	0.9	3	18
CCOC(=O)c1oc2cccc(OC(C)=O)c2c1C	5	-23	0.2	1.2	-4	76*
Cc1ccc(S(=O)(=O)Nc2cccc(NC(=O)CN3CCCCC3)c2)cc1	23	92*	0.1	0.1	-5	92*
COc1ccc(N(CC(=O)NN=C2CCCCCCC2)S(=O)(=O)c2ccccc2)cc1	4	43	0.7	0.6	-9	32
CCN(CC)C(=O)C1=C(C)Nc2nnnn2C1c1cccnc1 (stereo not given)	-2	3	1.1	1	1	-11
CCC(CO)Nc1ncnc2c1cnn2-c1ccc(Cl)cc1 (stereo not given)	17	65*	0.5	0.3	22	46
CCOC(=O)c1cc2sccc2n1CC(=O)N1CCCC1	14	24	0.6	0.8	-4	44
CC1=CC(c2ccc(Cl)cc2)n2nc(NS(=O)(=O)c3ccc(C)cc3)nc2N1 (stereo not given)	17	70*	1.2	0.3	1	-19
CCOc1cc(/C=N/NC(=O)COc2cccc(C)c2)ccc1OC(=O)c1cccs1	11	59*	0.8	0.4	2	18
O=C(Cc1nc2ccccc2[nH]1)NCc1ccco1	21	8	0.8	0.9	0	18
CCSCCOC(=O)C1=C(C)NC2=C(C(=O)CCC2)C1c1coc2ccccc2c1=O (stereo not given)	8	52*	0.8	0.5	-2	17
COCCNC(=O)c1ccccc1NC(=O)c1ccccc1N(C)S(=O)(=O)c1ccc(C)cc1	5	95*	0.2	0.1	7	84*
COc1ccc(S(=O)(=O)n2ccc(-c3cnc(-c4ccccc4)s3)n2)cc1	-4	69*	0.8	0.3	8	21
CCC(=O)N1CCN(c2ccc(Cl)cc2NC(=O)c2ccc(N3CCCC3)c([N+](=O)[O-])c2)CC1	14	36	0.6	0.6	0	42
CCOc1ccc(C2N(c3cc(Cl)ccc3OC)C(=O)C3CCCN32)cc1OC (stereo not given)	0	-34	0.3	1.3	4	72*
Cc1ccc(C)c(NC(=S)NNC(=O)c2ccco2)c1	19	41	1	0.6	1	0
COc1cccc(-c2cc(C(=O)N3CCc4ccccc4C3)no2)c1	21	-41	0.7	1.4	1	26
COC(=O)C1=C(N)Oc2cc(C)[nH]c(=O)c2C1c1ccncc1 (stereo not given)	4	51*	0.5	0.5	2	49
O=C(Nc1nncs1)C1(c2ccccc2)CCCC1	21	41	1	0.6	-14	5
COc1cccc(C2CC(c3c(-c4ccccc4)c4cc(Cl)ccc4[nH]c3=O)=NN2S(C)(=O)=O)c1OC (stereo not given)	8	51*	0.8	0.5	-4	24
O=C1CCC(=O)N1OCCOc1ccc2c(c1)CCC2	2	-26	1.1	1.3	-9	-5
COC(=O)C(NC(=O)c1ccccc1)=C1CCCCC1	3	42	0.8	0.6	-6	25
CCN(CC)S(=O)(=O)c1ccc2c(c1)nc(SCC(N)=O)n2-c1ccc(OC)cc1	4	49	0.7	0.5	2	30
